# From PubChem
# NPC1 prom act: qHTS Assay for NPC1 Promoter Activators; Huh7 NPC1 promoter luciferase reporter, 24 h; Potency, µM (doses to about 9.22 µM), usual class: activators; 320,000 tested, 2.4% active; AID 485313, 2010; also: nearly all actives have a fitted effect of over 60% in size
#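 Quantitative HTS used a cell-based reporter: Huh7 cells stably bearing the NPC1 promoter upstream of luciferase were treated with compounds for 24 h, and promoter activation was read as luminescence.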
# ELG1 DNA repair: qHTS screen for small molecules that inhibit ELG1-dependent DNA repair in human embryonic kidney (HEK293T) cells expressing luciferase-tagged ELG1; HEK293T ELG1-luciferase reporter, luminescence, 16 h; DNA damage induced by 5-fluorouridine; Potency, µM (top dose mostly 46.1 µM), usual class: inhibitors; 330,000 tested, 2.3% active; also: nearly all actives have a fitted effect of over 55% in size
#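 Cells (2,000 per well) received 5-fluorouridine plus test compound or DMSO and were incubated 16 hr at 37 °C, 5% CO2. Luciferase activity was read by luminescence 30 min after ONE-Glo addition; signal suppression marked inhibition of damage-induced ELG1 function.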
# FLuc modulator: qHTS profiling assay for firefly luciferase inhibitor/activator using purifed enzyme and Km concentrations of substrates (counterscreen for miR-21 project). purified FLuc, Km substrates, luminescence inhibition. Potency, µM (doses to about 57.5 µM), actives largely listed as inhibitors. 360,000 tested, 6.9% active; also: nearly all actives have a fitted effect of over 55% in size
# Target sequence (P08659 whole entry, looked up): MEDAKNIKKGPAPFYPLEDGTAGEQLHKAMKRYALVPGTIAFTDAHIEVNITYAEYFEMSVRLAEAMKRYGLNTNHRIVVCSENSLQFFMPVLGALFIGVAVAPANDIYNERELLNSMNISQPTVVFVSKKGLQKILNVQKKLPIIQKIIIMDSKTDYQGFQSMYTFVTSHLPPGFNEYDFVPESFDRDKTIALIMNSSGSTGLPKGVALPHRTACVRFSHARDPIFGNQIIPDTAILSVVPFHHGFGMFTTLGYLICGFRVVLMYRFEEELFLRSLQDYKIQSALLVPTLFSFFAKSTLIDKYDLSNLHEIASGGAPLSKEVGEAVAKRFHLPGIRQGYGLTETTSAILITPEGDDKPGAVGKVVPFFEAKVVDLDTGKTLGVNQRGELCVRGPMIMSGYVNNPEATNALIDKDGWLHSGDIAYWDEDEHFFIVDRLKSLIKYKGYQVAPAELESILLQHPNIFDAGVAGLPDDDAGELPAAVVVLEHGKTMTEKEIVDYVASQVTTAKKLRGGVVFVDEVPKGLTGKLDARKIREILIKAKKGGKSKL
#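 Purified P. pyralis luciferase (10nM final) with 10uM D-luciferin and 10uM ATP (Km levels) in 50mM Tris acetate pH 7.5, 10mM Mg acetate, 0.01% Tween-20, 0.05% BSA; qHTS 6-point titration, ~60 µM downward; luminescence read.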
# Rab9 prom act: qHTS Assay for Rab9 Promoter Activators | Huh7 Rab9 promoter-luciferase reporter, luminescence, 24 h | Potency, µM (highest dose often 9.22 µM), actives largely listed as activators | 320,000 tested, 2.8% active; also: nearly all actives have a fitted effect of over 60% in size
#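 Quantitative HTS format; Huh7 Rab9-luciferase reporter cells (1500/well) receive compound 2 h post-plating, incubate 24 h at 37 °C, then get luciferase reagent for 10 min before luminescence reading.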
# SMN2 splice enh: qHTS Assay for Enhancers of SMN2 Splice Variant Expression | AID 1458, 2008 | 210,000 tested, 2.8% active | Potency, µM (doses to about 46.1 µM), usual class: activators | HEK293 SMN2-luciferase splicing reporter, luminescence, 30-36 h; also: nearly all actives have a fitted effect of over 55% in size
#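 HEK293 cells carry an SMN2 […]–luciferase reporter in which exon 7 inclusion puts luciferase in frame. Cells were plated 10-12 h before compound addition, then incubated 30-36 h at 37C. ONE-Glo luminescence was read; sodium butyrate at 4.5 mM final served as control.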
# ELG1 genotox: qHTS screen for small molecules that induce genotoxicity in human embryonic kidney (HEK293T) cells expressing luciferase-tagged ELG1; HEK293T ELG1-luciferase reporter, luminescence, 16 h; Potency, µM (top dose mostly 46 µM), most hits filed as activators; 330,000 tested, 1.3% active; AID 504466, 2011; also: nearly all actives have a fitted effect of over 60% in size
#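 Genotoxicity was scored as increased ELG1-luciferase reporter signal, measured by ONE-Glo luminescence (30 min, room temperature). Compound or vehicle exposure of the HEK293T reporter cells lasted 16 hr at 37°C.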
# Numbers stand for hits; i = inactive; ? = inconclusive; nt = no result shown; [ ] = remark or other dose. An excerpt weighted towards active compounds, which were near 9.3% of everything screened. Calls follow the shape of the dose curve; as a rule, active = well fitted curve in the direction sought with a large enough effect; inconclusive = small, poorly fitted or top-dose-only effect, or another doubt; inactive = no such curve, though single readings can be large; an effect the other way counts as inactive or inconclusive.
SMILES,NPC1 prom act,ELG1 DNA repair,FLuc modulator,Rab9 prom act,SMN2 splice enh,ELG1 genotox
O=[N+]([O-])c1ccc(/C=N/Nc2ccccn2)cc1,?,?,i,?,nt,i
COc1cc(OC)cc(C(=O)NC2=NCCS2)c1,i,?,11µM,i,i,?
Cc1nc2ccccn2c1C(=O)N/N=C/c1ccc([N+](=O)[O-])o1,i,10.3µM,i,i,i,i
O=C(O)Cc1sc(-c2ccc(Cl)cc2)nc1-c1ccccc1,i,i,17µM,i,i,i
c1ccc(-n2ncc3c(NCc4ccco4)ncnc32)cc1,?,?,24µM,?,nt,10µM
COc1ccc(CCNC(=O)C(=O)NCc2cccs2)cc1OC,i,i,i,i,nt,i
COc1cc(OC)cc(C(=O)N[C@H](C(=O)OCC(=O)c2c[nH]c3ccccc23)C(C)C)c1,nt,21µM,nt,nt,nt,i
CC(C)c1ccc(/C=N/NC(=O)CCNC(=O)c2ccccc2)cc1,?,?,8.49µM,?,nt,i
Cc1ccc(S(=O)(=O)N2CCN(C(=O)CCC(=O)Nc3ccc(F)cc3F)CC2)cc1,nt,i,nt,nt,nt,i
COc1ccc(-c2ccc(-c3nc4c(c(=O)[nH]c(=O)n4Cc4ccccc4)n3C)o2)c([N+](=O)[O-])c1,i,5.8µM,i,i,nt,i
Cc1cc(/C=C2\NC(=S)N(C)C2=O)ccc1N1CCCC1,?,i,7.57µM,3.55µM,nt,?
CC#CCN1c2ccccc2[C@]23C[C@@H](C(=O)OC)N(S(=O)(=O)c4c(C)noc4C)C2=NC(C(=O)OC)=C(C(=O)OC)[C@H]13,nt,nt,nt,nt,i[9.22 µM],nt
O=C(Nc1ccc(Cl)cc1Cl)NC1CCCC1,i,?,i,?,i,i
CCCc1nc2ccccc2c(C(=O)OCC(=O)Nc2cccc(S(=O)(=O)N3CCOCC3)c2)c1CC,i,26µM,i,i,i,i
COc1ccc(NC(=O)CSc2nc(N)c3cc4c(nc3n2)CCCC4)cc1,i,i,1.5µM,?,22µM,i
O=C(NC1CCCC1)c1ccc(CS(=O)(=O)Cc2ccccc2F)o1,i,?,i,i,nt,i
CC1CC1C(=O)OCc1cc(=O)n2cc(Br)ccc2n1 (centres undefined),2.5µM,?,9.5µM,3.5µM,i,?
C/C(=N/NC(=O)C(=O)N/N=C(/C)c1ccccc1)c1ccccc1,i,i,?,i,i,i
Cc1ccc(-c2csc(NC(=O)CSc3nc(C)cs3)n2)cc1,?,?,?,i,14.1µM,i
CC(C)c1cc2cc3ccc(=O)oc3cc2o1,?,?,12µM,?,nt,?
c1cnc(N2CCN(c3ncc4c(n3)CCNC4)CC2)nc1,nt,nt,i,nt,?,nt
Cc1cc(C)nc(N/N=C2/CCCC/C2=C\c2ccccc2)n1,i,2.3µM,i,i,i,i
CCOC(=O)N/N=C\c1ccc(C)s1,i,?,?,i,i[1.84 µM],i
CC(C)c1ccc2oc(-c3ccc(Cl)c(NC(=O)c4cccs4)c3)nc2c1,nt,nt,2.1µM,nt,i,nt
Cc1ccc(NC2=CC(=O)C(=O)c3ccccc32)cc1,i,?,10.7µM,i,?,i
SMILES,NPC1 prom act,ELG1 DNA repair,FLuc modulator,Rab9 prom act,SMN2 splice enh,ELG1 genotox
O=C(/C=C/c1ccccc1[N+](=O)[O-])Nc1cccnc1,?,?,15µM,2.8µM,14µM,i
CC1(C(=O)O)NCCc2cc(O)c(O)cc21 (centres undefined),nt,nt,nt,nt,i,nt
CCOC(=O)c1sc(NC(=O)C(C)Oc2ccc(OC)cc2)c(C(=O)OCC)c1C (centres undefined),nt,nt,i,nt,i,nt
COc1cccc(/C=C2\CCC(C3CCCC3)C2=O)c1OC (centres undefined),2.8µM,?,1.1µM,4µM,nt,?
Cc1ccc(C(=O)Nc2nc(=O)n(C(=O)c3ccccc3C)s2)cc1,i,i,15µM,?,i,i
CC(=O)C1CCCN(C(=O)c2ccc3nc(Cc4cccc(Cl)c4)oc3c2)C1 (centres undefined),i,i,i,i,nt,i
CC(C)C(=O)Nc1ccc(NC(=S)NC(=O)c2ccccc2F)cc1,i,i,i,i,nt,i
COc1ccc(/C=C(\C#N)c2nc3ccccc3[nH]2)cc1O,?,?,9.53µM,?,nt,?
CN1c2ccc(Cl)cc2-c2nc(SCC(=O)NCc3ccccc3)ncc2S1(=O)=O,nt,nt,i,nt,nt,nt
Cc1ccc(NC(=O)c2ccc(F)cc2)nc1,i,i,i,i,nt,i
CC(C)c1ccc(NC(=O)C(=O)c2cn(CC(=O)N3CCCCC3)c3ccccc23)cc1,i,?,?,i,i,i
Cc1nn(C)cc1S(=O)(=O)N1CCN(Cc2ccc(F)cc2Cl)CC1,i,i,i,i,nt,i
CC1(C)Cc2c(C#N)c(NCCN3CCOCC3)nc(-c3ccccc3)c2CO1,i,8.2µM,i,i,nt,i
CNS(=O)(=O)c1cccc(C(=O)OCC(=O)c2ccc3c(c2)OCCO3)c1,i,i,0.38µM,i,nt,i
CCN(CCCCN1C(=O)c2ccccc2C1=O)c1ccc2c(c1)C(=O)N(C)C2=O,i,16µM,i,i,i,i
c1ccc(-c2ccc(C3=Nn4c(nnc4-c4cc(-c5ccccc5)n[nH]4)SC3)cc2)cc1,i,i,4.8µM,i,i,i
COc1ccc(-c2cc(C(=O)NCc3ccc(F)cc3)c3c(-c4ccc(F)cc4)[nH]nc3n2)cc1OC,nt,nt,i,nt,nt,nt
Cc1c(C)c2ccc(OCC(=O)Nc3cccnc3)c(C)c2oc1=O,?,?,11µM,i,nt,?
CCCN1CCN(CCCNC(=O)c2ccc3c(c2)sc2nc(-c4ccc(OCC)cc4)cn23)CC1,nt,nt,11µM,nt,i,nt
CCCCNS(=O)(=O)c1cc2c3c(c1)CCN3C(=O)CC2,i,?,i,i,nt,i
COc1ccc(CNC(=O)C2Cc3cc(S(=O)(=O)N4CCCCCC4)ccc3N2C(C)=O)cc1 (centres undefined),nt,nt,i,nt,nt,nt
Cc1c(C(=O)O)oc2ccc(S(=O)(=O)NCc3ccccc3)cc12,i,9.2µM,i,i,i,i
O=C(CCCN1C(=O)/C(=C/c2ccccc2OC(F)F)SC1=S)Nc1cccnc1,nt,21µM,nt,nt,nt,i
Cc1ccc(-n2cc(CNCCCn3ccnc3C)c(-c3ccc(F)cc3)n2)cc1,i,i,24µM,i,nt,i
O=C(NC(C(=O)N/N=C/c1c2ccccc2cc2ccccc12)c1n[nH]c(=O)c2ccccc12)c1ccccc1 (centres undefined),i,i,i,i,nt,i
CCN1CCN(C(=O)c2cc(-c3ccc(Cl)s3)nc3ccccc23)CC1,i,i,19µM,i,nt,i
COc1ccc2nc(NNC(=O)c3cc(=O)c4ccccc4o3)sc2c1,i,i,2.69µM,i,nt,i
CC(=O)Nc1nc(C2COc3ccccc3O2)cs1 (centres undefined),1.3µM,?,4.8µM,0.56µM,4µM,0.65µM
